Compound activity deposited in PubChem BioAssay by several laboratories.
Most compounds without a hit are left out; they make up all but 3.8% or so of the library.
FGF22 binding: binders of human FGF22 protein, primary screen, FGF22 synaptogenesis inhibitor project, biophysical, thermal shift, single point. Fibroblast growth factor 22 (Homo sapiens), Q9HCT0. recombinant FGF22 thermal shift, SYPRO orange fluorescence; percent of sucrose octasulfate shift, DMSO zero. activity (Tm shift, normalised), % at 9.99 µM. hit rate 1.5% among 340,000. AID 651658, 2012;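 active = mean Tm shift, scaled 0 neutral to 100 positive control, at about 1.3% or above, every replicate too, limit read from the data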
Target sequence (Q9HCT0 whole entry, looked up): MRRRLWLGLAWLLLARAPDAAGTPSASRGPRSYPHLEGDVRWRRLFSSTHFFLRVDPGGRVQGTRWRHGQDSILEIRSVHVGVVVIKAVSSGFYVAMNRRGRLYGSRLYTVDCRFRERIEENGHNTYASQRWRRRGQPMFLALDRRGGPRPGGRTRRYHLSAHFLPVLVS
rRNA inh HTS: reduced GFP signal of wild-type E. coli, primary screen, bacterial rRNA inhibitor project, GFP/RFP fluorescence, OD600, single point; E. coli WT GFP vs humanized-ribosome RFP mutants, 24 h; hits give low values; DMSO median 0, no signal -100; GFP signal change (wild-type ribosome), % (test concentration not listed); hit rate 1.6% among 350,000; AID 720706, 2013;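 active = significant combined selectivity score with lowered wild-type GFP, culture density cut under 30%, mutant RFP and density less affected; inactive = any of these conditions unmet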
KLK7 zymogen act: proKLK7 zymogen activators, primary screen, biochemical, fluorescence intensity; Kallikrein-7 (Homo sapiens), P49862; purified proKLK7, EDANS-DABCYL substrate fluorescence; 100% is mature enzyme control, 0% vehicle; activation, % at 7 µM; hit rate 0.9% among 370,000; AID 652039, 2013;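 active = activation above the mean of all tested compounds plus 3 SD, computed per campaign excluding outliers beyond control limits, cut at about 13% in these data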
Target sequence (P49862 whole entry, looked up): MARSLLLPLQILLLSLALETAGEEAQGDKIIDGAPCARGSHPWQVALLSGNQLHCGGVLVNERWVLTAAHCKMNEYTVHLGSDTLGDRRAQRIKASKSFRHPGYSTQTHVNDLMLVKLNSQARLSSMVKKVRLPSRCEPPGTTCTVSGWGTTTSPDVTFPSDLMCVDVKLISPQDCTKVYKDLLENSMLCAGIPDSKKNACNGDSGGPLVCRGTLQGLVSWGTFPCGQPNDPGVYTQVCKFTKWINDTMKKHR
ADAM17 inh: ADAM17 inhibitors, primary screen, biochemical, QFRET; Disintegrin and metalloproteinase domain-containing protein 17 (Homo sapiens), P78536; recombinant ADAM17, EDANS/DABCYL FRET peptide cleavage; inhibition, % at 6.95 µM; hit rate 0.83% among 370,000; AID 720648, 2013;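 active = inhibition above the mean of compounds lying between control limits plus 3 SD, set per campaign, cut at about 8.5% in these data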;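 also: 0% = DMSO-only wells as the low control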
ADAM10 inh: human ADAM10 inhibitors, primary screen, biochemical, QFRET, HTS | AID 720582, 2013 | recombinant ADAM10, EDANS/DABCYL FRET peptide cleavage, 3 h | hit rate 0.62% among 370,000 | inhibition, % at 7 µM;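 active = inhibition above a per-campaign cutoff equal to the mean of compounds falling between control-based bounds plus 3 SD, cut at about 20% in these data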;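 also: 0% = DMSO wells while the 100% control is not disclosed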
* hit, by the source's call; nt = no result given.

SMILES	FGF22 binding	rRNA inh HTS	KLK7 zymogen act	ADAM17 inh	ADAM10 inh
C=CC[C@@H](CC(=O)N(CCO)Cc1ccccc1)C(=O)N[C@@H](COC(=O)[C@@H](CC=C)Cc1ccc(F)cc1)Cc1c[nH]c2ccccc12	0	5	0	8	18
CCCC#Cc1cnc2c(c1)C(=O)N([C@H](C)CO)C[C@H](C)[C@@H](CN(C)C(=O)C1CCCCC1)O2	nt	2	nt	nt	nt
CC(/C=N/NC(=O)Cn1cnc2ccccc21)=C\c1ccccc1	0	-10	0	3	-1
CCCC(=O)N1CC2(CN(C(C)=O)C2)c2c(n(C)c3cc(OC)ccc23)[C@H]1CO	nt	1	nt	nt	nt
C[C@H]1CN([C@@H](C)CO)C(=O)c2cc(-c3ccc(C(=O)N(C)C)cc3)cnc2O[C@@H]1CN(C)C(=O)c1ccncc1	0	8	nt	nt	nt
CCCS(=O)(=O)N1CCN(Cc2c[nH]c3ccccc23)CC1	43*	-2	0	-1	0
O=C(NCCCCc1ccccc1)c1cccc(NC(=O)C2CCCCC2)c1	0	-30*	0	2	4
Cc1cc(O)c(-c2cc(C(=O)NCCc3ccc(S(N)(=O)=O)cc3)[nH]n2)cc1C	40	-35*	1	4	17
N#Cc1c2n(c3c(=O)n(Cc4ccccc4)cnc13)CCCC2	0	-25*	0	-4	-2
O=C(CC1CC1)N1CC(=O)N2[C@H](CO)[C@H](c3ccc(C#Cc4ccccc4)cc3)[C@@H]2C1	nt	-23	nt	nt	nt
O=S(=O)(NCCC1=CCCCC1)c1ccc(F)cc1	0	-25	0	-2	-15
O=C(c1ccccc1)c1ccc(OCCO)cc1	0	7	0	0	-3
CC1=C(C(=O)OCC2CCCO2)C(c2coc3ccc(C)cc3c2=O)C2=C(CCCC2=O)N1 (centres undefined)	64*	0	0	-3	-1
C[C@@H]1CN([C@H](C)CO)C(=O)c2cc(C#CC3CC3)cnc2O[C@@H]1CN(C)C(=O)c1ccncc1	nt	-5	nt	nt	nt
COc1ccccc1-c1ccc([C@@H]2[C@@H](CO)N3CCCCN(C(=O)NC4CCCC4)C[C@H]23)cc1	0	5	nt	nt	nt
CCCCSc1nc(N)c(C#N)c(-c2cccs2)c1C#N	0	-31*	-3	8	4
C[C@@H]1CCCCO[C@H](CN(C)C)[C@@H](C)CN([C@H](C)CO)C(=O)c2cc(NC(=O)Nc3ccccc3)ccc2O1	nt	5	nt	nt	nt
O=C(O)c1cc([N+](=O)[O-])ccc1Nc1ccccc1	1	-34*	-1	-2	0
CC(C)CC#Cc1cnc2c(c1)C(=O)N([C@H](C)CO)C[C@H](C)[C@@H](CN(C)C(=O)c1cnccn1)O2	0	4	nt	nt	nt
COc1ccc(NS(=O)(=O)c2cccc(Cl)c2Cl)cc1S(=O)(=O)N1CCCCC1	0	-35*	-2	-2	4
O=C(NCc1ccccc1)c1cc(C2CCCN(S(=O)(=O)c3cccc4cccnc34)C2)on1 (centres undefined)	0	-9	0	1	5
CC(C)c1ccc(CC(NC(=O)c2ccccc2)C(=O)NCC(=O)O)cc1 (centres undefined)	43*	4	0	-1	-2
COC(=O)C(CCSC)NC(=O)/C=C/c1ccc(OC)cc1 (centres undefined)	43*	-15	0	-2	-9
CCCCOc1ccc(N=Nc2ccc(N)nc2N)cn1	0	-25*	0	0	2
CC(C)c1cn(CC[C@H]2CC[C@@H](NS(=O)(=O)c3ccc(Cl)cc3)[C@@H](CO)O2)nn1	0	-2	nt	nt	nt
Cc1ccc(C(=O)COC(=O)c2ccc(O)cc2)cc1	0	-27*	0	3	6
CC(=O)N1C[C@@H]2C(c3ccc(Br)cc3)[C@H](C1)N2Cc1ccc(F)cc1 (some centres undefined)	nt	-2	nt	nt	nt
COc1ccc(NC(=O)CSc2ccccc2)cn1	43*	16	0	0	1
Cc1ccc2cccc(Oc3ncnc4scc(-c5ccccc5)c34)c2n1	0	-2	0	3	1
O=C(NN=C1CCCCCC1)c1ccc2c(c1)OCO2	43*	8	0	-1	5
